# Assay results from PubChem BioAssay.
# Activity calls are given as the source filed them. Unless noted, the rule behind the calls is not given here.
# What was measured:
# [1] = compounds binding Alexa647 anti-His antibody – biochemical, small-molecule microarray, 635 nm fluorescence, artefact control for SMM control protein annotation, primary screen (AID 1128); details: higher = more signal;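 note: score merges feature fluorescence with signal-to-noise for each printed compound spot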
# [2] = tested on: Human papillomavirus type 1a E7 protein (residues 1-88); experiment: HPV1a E7 small-molecule binders, primary screen, biochemical, small-molecule microarray, residues 1-88, 635 nm (AID 1129); details: small-molecule microarray binding, fluorescence 635 nm; higher = more signal
# [3] = target: Focal adhesion kinase 1 (Homo sapiens) (UniProt Q05397); experiment: PTK2 protein binding on printed compound slides – biochemical, small-molecule microarray, 635/667 nm fluorescence, BSA, DTT, primary screen (AID 1130); details: 635 nm fluorescence, higher = more signal;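 note: composite of spot emission at 667 nm and signal to noise over triplicate slides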
# [4] = tested on: Fibrinogen (Alexa647-labelled); experiment: Alexa647-fibrinogen binding to printed small molecules – biochemical, small-molecule microarray, 635/667 nm fluorescence, artefact control for SMM control-protein annotation, profiling panel (AID 1131); details: fibrinogen-A647 binding fluorescence, higher = more signal;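 note: z-score merges 667 nm fluorescence with per-spot signal-to-noise over triplicate slides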
# [5] = target: Follistatin (Homo sapiens) (UniProt P19883); experiment: FST protein binding to printed compounds – biochemical, small-molecule microarray, 635/667 nm fluorescence, primary screen (AID 1132); details: 635 nm fluorescence, higher = more signal
# [6] = target: Fibroblast growth factor 2 (Homo sapiens) (UniProt P09038); experiment: basic fibroblast growth factor binding to printed compounds – biochemical, small-molecule microarray, 635/667 nm fluorescence, primary screen (AID 1133); details: FGF2, fluorescence 635/667, higher = more signal
# [7] = JC-1 mitochondrial potential readout, lung cancer cells – cell-based, A549, JC-1 fluorescence, basal, 24 h, 100 nL, profiling panel (AID 1138); details: higher = more signal;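 note: A549 lung adenocarcinoma cells under basal conditions with no added stimulus; test concentration not given here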
# [8] = tested on: Lefty1; experiment: Lefty1 protein binding to printed compounds – biochemical, small-molecule microarray, 635/667 nm fluorescence, primary screen (AID 1139); details: fluorescence 635/667, higher = more signal
# [9] = tested on: wheat germ agglutinin (Triticum aestivum), Alexa647-labelled; experiment: Alexa647-WGA lectin binding to printed small molecules – biochemical, small-molecule microarray, 635/667 nm fluorescence, artefact control for SMM control-protein annotation, profiling panel (AID 1140); details: WGA-A647 binding, 635 nm fluorescence, higher = more signal;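 note: score merges 667 nm feature emission with signal to noise over triplicate slides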
# [10] = target: Luciferin 4-monooxygenase (Photinus pyralis) (UniProt P08659); experiment: inhibition of purified Photinus pyralis luciferase – biochemical, luminescence, purified enzyme, 2006 set, primary screen (AID 1141); details: purified firefly luciferase, SteadyGlo luminescence, 30 min; higher = more signal, called active from +8 up or from −8 down;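 note: cell-free assay with purified firefly luciferase at 100 ng per well in PBS; test concentration not given here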
# [11] = tested on: Wnt5a (protein binding on small-molecule microarray); experiment: small molecules binding Wnt5a protein – biophysical, small-molecule microarray, 635/667 nm fluorescence, primary screen (AID 1142); details: 635 nm fluorescence, higher = more signal;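 note: fluorescence read at 667 nm with signal to noise per printed feature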
# [12] = ATP-based viability of Huh7 replicon cells – cell-based, CellTiter-Glo luminescence, basal, 48 h, cytotoxicity control for HCV replication inhibitor project, primary screen (AID 1143); details: higher = more signal, called active from +8 up or from −8 down;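 note: Huh7 hepatoma cells carrying a hepatitis C replication reporter with no stimulus; test concentration not given here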
# [13] = Pseudomonas biofilm growth suppression – PAO1 strain, BacTiter-Glo luminescence, LB-PBS, primary screen (AID 1144); details: P. aeruginosa PAO1 biofilm, 12 h, higher = more signal
# [14] = basal CRE-LacZ reporter activity in PC12 – cell-based, unstimulated, primary screen (AID 1145); details: no forskolin, luminescence, 4.5 h, higher = more signal, called active from +8 up or from −8 down
# [15] = forskolin-driven CRE-LacZ activity in PC12 – cell-based, CRE-LacZ reporter, forskolin-stimulated, primary screen (AID 1146); details: luminescence, 4.5 h, higher = more signal, called active from +8 up or from −8 down;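 note: PC12 cells with 6xCRE LacZ reporter stimulated by forskolin 10 µM; beta-galactosidase reporter signal reflecting CREB driven transcription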
# [16] = target: Streptavidin (Streptomyces avidinii) (UniProt P22629); experiment: compounds binding control protein streptavidin – biophysical, small-molecule microarray, 635/667 nm fluorescence, artefact control for SMM compound annotation, primary screen (AID 1147); details: higher = more signal;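 note: signal reflects streptavidin binding to arrayed compounds as a control protein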
# [17] = probe aInhba binding on compound microarray – biochemical, small-molecule microarray, 635/667 nm fluorescence, primary screen (AID 1148); details: higher = more signal;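 note: score merges 667nm spot fluorescence with signal-to-noise for antibody binding to printed compounds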
# [18] = target: Torsin-1A (Homo sapiens) (UniProt O14656); experiment: TOR1A wild-type binding on microarray – cell lysate, small-molecule microarray, lysate, 635/667 nm, primary screen (AID 1149); details: COS7 hTOR1A-WT lysate, 635 nm fluorescence, higher = more signal
# [19] = target: Torsin-1A (Homo sapiens) (UniProt O14656); experiment: torsin A mutant lysate binding on microarrays – cell lysate, small-molecule microarray, COS7 lysate, 635/667 nm fluorescence, primary screen (AID 1150); details: COS7 hTOR1A mutant lysate, 635 nm fluorescence, higher = more signal;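 note: score pools 667 nm emission and signal to noise measuring lysate protein binding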
# [20] = tested on: Sonic hedgehog protein (Shh); experiment: Sonic hedgehog microarray binding compounds – biochemical, small-molecule microarray, 635/667 nm fluorescence, primary screen (AID 1151); details: 635 nm fluorescence, higher = more signal;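 note: Shh protein binding to compounds spotted on small-molecule microarray slides; score combines spot fluorescence intensity with signal-to-noise across triplicate slides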
# Sequence of Fibroblast growth factor 2 (Homo sapiens) (P09038 whole entry, looked up): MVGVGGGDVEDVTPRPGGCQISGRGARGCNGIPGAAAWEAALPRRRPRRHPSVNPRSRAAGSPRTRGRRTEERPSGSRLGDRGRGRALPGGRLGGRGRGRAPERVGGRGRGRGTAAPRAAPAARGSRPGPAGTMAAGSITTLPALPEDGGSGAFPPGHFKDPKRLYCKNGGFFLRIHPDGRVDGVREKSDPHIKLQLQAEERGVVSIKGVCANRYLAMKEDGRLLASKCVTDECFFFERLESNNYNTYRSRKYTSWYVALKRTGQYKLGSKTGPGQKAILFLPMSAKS
# Sequence of Torsin-1A (Homo sapiens) (O14656 whole entry, looked up): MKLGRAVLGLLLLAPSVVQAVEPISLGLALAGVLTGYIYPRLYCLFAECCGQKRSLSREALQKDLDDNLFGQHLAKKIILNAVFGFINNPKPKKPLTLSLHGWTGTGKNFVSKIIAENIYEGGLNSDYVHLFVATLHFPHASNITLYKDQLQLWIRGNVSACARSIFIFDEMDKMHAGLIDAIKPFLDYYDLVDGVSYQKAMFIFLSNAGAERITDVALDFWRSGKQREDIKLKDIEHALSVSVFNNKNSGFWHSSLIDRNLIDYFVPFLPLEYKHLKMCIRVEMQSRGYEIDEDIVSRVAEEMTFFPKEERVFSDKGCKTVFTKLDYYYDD
# Sequence of Luciferin 4-monooxygenase (Photinus pyralis) (P08659 whole entry, looked up): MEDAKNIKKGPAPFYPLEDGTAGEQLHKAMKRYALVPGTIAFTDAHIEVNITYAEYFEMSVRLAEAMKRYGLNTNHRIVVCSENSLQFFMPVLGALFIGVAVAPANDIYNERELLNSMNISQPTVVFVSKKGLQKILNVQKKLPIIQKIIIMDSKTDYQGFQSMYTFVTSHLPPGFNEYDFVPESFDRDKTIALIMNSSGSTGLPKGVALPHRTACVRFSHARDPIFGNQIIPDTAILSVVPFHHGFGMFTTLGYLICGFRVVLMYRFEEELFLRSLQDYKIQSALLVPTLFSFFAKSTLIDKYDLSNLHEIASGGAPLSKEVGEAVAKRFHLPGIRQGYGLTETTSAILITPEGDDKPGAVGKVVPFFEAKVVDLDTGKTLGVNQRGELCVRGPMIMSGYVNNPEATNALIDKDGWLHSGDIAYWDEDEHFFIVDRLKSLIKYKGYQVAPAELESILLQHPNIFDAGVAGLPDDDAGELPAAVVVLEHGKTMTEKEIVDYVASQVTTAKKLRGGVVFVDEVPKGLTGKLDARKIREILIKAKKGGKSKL
# Sequence of Follistatin (Homo sapiens) (P19883 whole entry, looked up): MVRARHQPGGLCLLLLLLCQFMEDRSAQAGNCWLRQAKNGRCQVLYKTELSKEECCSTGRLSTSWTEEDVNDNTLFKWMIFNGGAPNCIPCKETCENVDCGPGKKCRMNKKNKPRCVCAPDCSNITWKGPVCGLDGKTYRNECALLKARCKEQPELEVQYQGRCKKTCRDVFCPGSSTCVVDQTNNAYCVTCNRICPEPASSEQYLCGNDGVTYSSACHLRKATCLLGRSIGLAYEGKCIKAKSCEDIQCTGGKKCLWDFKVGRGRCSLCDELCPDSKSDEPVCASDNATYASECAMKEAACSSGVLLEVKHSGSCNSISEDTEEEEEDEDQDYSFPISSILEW
# Sequence of Focal adhesion kinase 1 (Homo sapiens) (Q05397 whole entry, looked up): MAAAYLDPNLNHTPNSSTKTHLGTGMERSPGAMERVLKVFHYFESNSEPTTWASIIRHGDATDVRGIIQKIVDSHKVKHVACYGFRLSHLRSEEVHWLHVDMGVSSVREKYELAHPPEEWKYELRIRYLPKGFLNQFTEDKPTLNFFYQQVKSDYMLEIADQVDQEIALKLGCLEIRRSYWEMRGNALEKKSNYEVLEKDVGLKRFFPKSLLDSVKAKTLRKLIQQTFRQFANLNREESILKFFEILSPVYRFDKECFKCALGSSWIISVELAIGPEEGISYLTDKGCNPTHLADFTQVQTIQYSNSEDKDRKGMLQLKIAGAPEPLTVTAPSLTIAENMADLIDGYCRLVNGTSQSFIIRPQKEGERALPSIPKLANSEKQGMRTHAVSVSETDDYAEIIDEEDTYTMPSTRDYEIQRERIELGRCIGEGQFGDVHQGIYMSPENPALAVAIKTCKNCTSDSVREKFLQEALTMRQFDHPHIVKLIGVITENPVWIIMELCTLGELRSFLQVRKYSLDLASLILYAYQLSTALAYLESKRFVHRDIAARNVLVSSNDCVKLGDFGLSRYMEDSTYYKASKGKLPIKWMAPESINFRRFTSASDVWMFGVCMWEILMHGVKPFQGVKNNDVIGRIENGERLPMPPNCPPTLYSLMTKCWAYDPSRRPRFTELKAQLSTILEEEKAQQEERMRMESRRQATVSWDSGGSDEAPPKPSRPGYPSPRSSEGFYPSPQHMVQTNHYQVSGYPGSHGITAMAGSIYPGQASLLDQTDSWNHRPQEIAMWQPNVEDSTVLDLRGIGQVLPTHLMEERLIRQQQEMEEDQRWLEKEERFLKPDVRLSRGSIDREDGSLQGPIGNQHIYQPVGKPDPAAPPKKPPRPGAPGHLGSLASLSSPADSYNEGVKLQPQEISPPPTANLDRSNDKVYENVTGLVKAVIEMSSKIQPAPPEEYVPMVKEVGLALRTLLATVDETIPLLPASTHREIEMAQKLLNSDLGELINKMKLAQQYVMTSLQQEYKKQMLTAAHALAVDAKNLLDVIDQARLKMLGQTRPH
# Sequence of Streptavidin (Streptomyces avidinii) (P22629 whole entry, looked up): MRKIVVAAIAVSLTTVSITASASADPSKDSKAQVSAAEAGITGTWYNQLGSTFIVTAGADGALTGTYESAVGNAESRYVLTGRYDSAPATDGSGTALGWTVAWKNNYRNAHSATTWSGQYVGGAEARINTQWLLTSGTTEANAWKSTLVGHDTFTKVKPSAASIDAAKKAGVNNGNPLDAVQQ
Compound,composite z-score [1],composite z-score [2],composite z-score [3],composite z-score [4],composite z-score [5],composite z-score [6],z-score [7],composite z-score [8],composite z-score [9],z-score [10],composite z-score [11],z-score [12],z-score [13],z-score [14],z-score [15],composite z-score [16],composite z-score [17],composite z-score [18],composite z-score [19],composite z-score [20]
COC(=O)CC1OC1[C@H](C)[C@@H](OC)C(C)C (stereo not given in full),-0.0177,0.212,-0.405,0.745,0.623,0.443,3.01,0.786,0.733,-1.73 (inactive),-0.0087,-0.229 (inactive),-0.183 (inactive),1.47 (inactive),-0.213 (inactive),-0.329,-0.0963,0.436,0.0299,0.813
O=C1NC(=O)C2C1C=CC(C(O)Cc1ccccc1)N2Nc1ccccn1 (stereo not given),0.596,0.45,0.116,0.353,0.194,0.512,1.78,-0.174,0.639,-0.523 (inactive),0.0926,-0.151 (inactive),-0.314 (inactive),0.0603 (inactive),0.589 (inactive),0.125,-0.0039,0.638,0.933,0.141
O=C1[C@H]2[C@H]3[C@H](O)[C@H](O)CC(=NOCc4ccccc4)[C@@H]3CC[C@H]2C(=O)N1Cc1ccccc1,-0.0529,0.719,0.166,-0.757,0.371,0.47,-0.806,0.597,0.0885,1.09 (inactive),-0.0408,0.0627 (inactive),0.76 (inactive),0.155 (inactive),0.663 (inactive),0.336,-0.128,-0.0549,0.282,0.84
C#CCCCON=C1C[C@@H](O)[C@@H](O)[C@@H]2[C@@H]3C(=O)N([C@@H](C)c4ccccc4)C(=O)[C@@H]3CC[C@H]12,0.449,0.621,0.48,0.778,0.615,0.594,-0.887,0.535,0.203,0.794 (inactive),-0.216,-3.38 (inactive),-0.0158 (inactive),2.61 (inactive),-0.428 (inactive),0.029,-0.128,0.258,0.126,0.552
O=C1[C@H]2[C@H]3[C@H](O)[C@H](O)CC(=NO[C@@H]4O[C@H](CO)[C@@H](O)[C@H](O)[C@H]4O)[C@H]3CC[C@H]2C(=O)N1Cc1ccccc1,0.0948,0.768,0.0406,-0.187,-0.179,0.389,-0.252,0.358,-0.0816,0.589 (inactive),0.927,-0.871 (inactive),0.641 (inactive),-0.474 (inactive),-0.0615 (inactive),0.001,-0.0736,0.717,0.0309,0.439
